Measurements published in the supplement of paper PMC3334620.
The full ranking holds about 33,000 sequences; the median of “E-score (-0.5 to 0.5)” is about -8e-05, and the highest 2% start at about 0.23. The sample holds the highest values, similar sequences and a random draw of the others, so the mix is not that of the screen.

These sequences were tested against T1, Nrg2 (UniProt P38082) (assay: PBM E-score (8-mer binding enrichment) (E-score (-0.5 to 0.5)); higher = stronger / more preferred TF binding). Details: protein concentration: 100 nM; construct: GST-full length.
T1 sequence: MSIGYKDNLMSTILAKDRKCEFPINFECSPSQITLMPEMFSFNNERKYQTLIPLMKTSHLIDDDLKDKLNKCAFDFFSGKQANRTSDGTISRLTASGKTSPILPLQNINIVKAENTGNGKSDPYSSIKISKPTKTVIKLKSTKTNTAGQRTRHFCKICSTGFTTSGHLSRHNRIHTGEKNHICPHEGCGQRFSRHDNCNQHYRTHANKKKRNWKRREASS
How it was run: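 Full-length yeast transcription factors or their DNA-binding domains, GST-tagged and expressed with PURExpress, were applied at about 100-200 nM to universal all-10-mer Agilent arrays. These arrays had been made double-stranded by primer extension on fresh or once-stripped slides. Detection used fluorescent anti-GST, normalisation used masliner, and E-scores for ungapped eight-base words pooled with reverse complements came from the Universal PBM Analysis Suite.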

Going from ACCGACAC to GGGAGGAC, the “PBM E-score” value rises from -0.0406 to 0.0465.

Compared with GTCGTTTA, AACGTCAC is lower in “PBM E-score” value: -0.00227 for the first, -0.00893 for the second.

First: CCGCCCAG
Second: GAATCAGA
The “PBM E-score” value of the first is lower: -0.0404 for the first, 0.23 for the second.

First: TAATCAGA
Second: AAATCAGA
The “PBM E-score” value of the first is higher: 0.133 for the first, 0.129 for the second.

Going from CGTTAAAG to GAGCTACA, the “PBM E-score” value falls from 0.00135 to -0.114.

Compared with AGATACTG, AGATACAG is lower in “PBM E-score” value: 0.242 for the first, 0.136 for the second.

First: GGATACAC
Second: AGATACAC
The “PBM E-score” value of the first is lower: -0.0641 for the first, 0.244 for the second.

Compared with AGATACTA, AGATACTC is higher in “PBM E-score” value: 0.0761 for the first, 0.1 for the second.

Going from ATACATGC to GGTTATGA, the “PBM E-score” value falls from -0.0508 to -0.0752.

Compared with CAAAAGGA, ACCCTAAC is higher in “PBM E-score” value: -0.0703 for the first, 0.116 for the second.

Compared with GACTGTTA, AGACTGAC is lower in “PBM E-score” value: -0.0515 for the first, -0.1 for the second.

Compared with AATAAGAT, GATAAGAA is higher in “PBM E-score” value: 0.0228 for the first, 0.0876 for the second.

Compared with CATAAGAA, AATAAGAG is lower in “PBM E-score” value: 0.254 for the first, 0.115 for the second.

Going from TATAAGAA to AATAAGAA, the “PBM E-score” value rises from 0.12 to 0.233.

Compared with GTCCCAGA, AGCTACAC is higher in “PBM E-score” value: -0.19 for the first, 0.0938 for the second.

Compared with GAGACTAA, GAACAATC is higher in “PBM E-score” value: -0.027 for the first, 0.0696 for the second.

Compared with ATACAACG, CTACAATA is lower in “PBM E-score” value: 0.0553 for the first, 0.00041 for the second.

First: ATACAACA
Second: AAACAATT
The “PBM E-score” value of the first is higher: 0.246 for the first, 0.137 for the second.

First: ATACAACC
Second: ATACAATC
The “PBM E-score” value of the first is higher: -0.00323 for the first, -0.0431 for the second.

Compared with GAACAATA, AAACAATG is lower in “PBM E-score” value: 0.277 for the first, 0.0814 for the second.

Going from TAACAATA to AAACAATA, the “PBM E-score” value rises from 0.132 to 0.261.

Compared with ATACAATA, CGTCCGAG is lower in “PBM E-score” value: 0.239 for the first, 0.0587 for the second.

Compared with AAGGCCTC, TAGAGCGA is lower in “PBM E-score” value: -0.0691 for the first, -0.079 for the second.

Going from CGACACAG to CAGAGGGG, the “PBM E-score” value falls from -0.0558 to -0.314.

Compared with TGATAGAA, TCTACGCA is higher in “PBM E-score” value: -0.0926 for the first, 0.0696 for the second.

First: GAGGTTTA
Second: ACGGTTCG
The “PBM E-score” value of the first is higher: -0.00946 for the first, -0.169 for the second.

Going from CAGGTGGG to AGGCTAGC, the “PBM E-score” value falls from -0.0155 to -0.223.

Going from AATCGAGG to AATCGATA, the “PBM E-score” value falls from 0.248 to 0.158.

Compared with AATCGATC, CATCGAAA is lower in “PBM E-score” value: 0.0541 for the first, 0.0505 for the second.

Compared with TATCGAAA, AATCGAAA is lower in “PBM E-score” value: 0.255 for the first, 0.0902 for the second.

Going from AATCGAAG to CATCGAGG, the “PBM E-score” value falls from 0.264 to 0.0813.

First: AATCGAGT
Second: AATCGAAC
The “PBM E-score” value of the first is lower: 0.0016 for the first, 0.169 for the second.

Compared with GATCGAAA, AATCGATT is higher in “PBM E-score” value: 0.108 for the first, 0.247 for the second.

Going from GACTGGGA to ATAGCCGG, the “PBM E-score” value falls from -0.0261 to -0.145.

Compared with ACAACCAG, ACAACCAC is lower in “PBM E-score” value: 0.101 for the first, -0.0501 for the second.

Going from ACAACCAT to ACGTGGTG, the “PBM E-score” value falls from 0.24 to -0.139.

Going from AGAGTTAG to CCGACGAC, the “PBM E-score” value rises from -0.0429 to 0.00776.

First: ACTGCTCT
Second: CCATGAGC
The “PBM E-score” value of the first is higher: 0.00123 for the first, -0.047 for the second.

First: AATGCGAG
Second: ATTAATTA
The “PBM E-score” value of the first is lower: 0.107 for the first, 0.117 for the second.

Compared with CTTAATGA, ATTAATTC is higher in “PBM E-score” value: 0.0652 for the first, 0.229 for the second.

Going from ATTAATTG to ATTAATGA, the “PBM E-score” value rises from 0.142 to 0.235.

Compared with ATTAATGC, GTGTAGCA is lower in “PBM E-score” value: 0.0582 for the first, -0.149 for the second.

Compared with AGCTATCC, ACGCGGAA is higher in “PBM E-score” value: -0.208 for the first, -0.0174 for the second.

Compared with CGGATAAC, TGGATAAA is lower in “PBM E-score” value: 0.05 for the first, 0.0491 for the second.

Compared with CGGATAAA, CTTTGGAA is lower in “PBM E-score” value: 0.234 for the first, -0.152 for the second.

Compared with ACTATGAG, AATCGGAA is higher in “PBM E-score” value: -0.0885 for the first, 0.242 for the second.

Going from TATCGGAA to AATCGGAG, the “PBM E-score” value rises from 0.0162 to 0.105.

Compared with AGAGAAAG, GCTTCTCA is higher in “PBM E-score” value: -0.00961 for the first, 0.00982 for the second.

Going from AGCCCATC to AATCTCGG, the “PBM E-score” value rises from -0.0428 to 0.0273.

Compared with CATCGCGC, AATCGCAT is higher in “PBM E-score” value: 0.0459 for the first, 0.245 for the second.

Going from AATCGCAC to AATCGCGC, the “PBM E-score” value rises from -0.165 to 0.23.

First: AATCTCGC
Second: AATCGCAG
The “PBM E-score” value of the first is higher: 0.235 for the first, 0.16 for the second.

Compared with GATCTCGC, AATCGCGA is higher in “PBM E-score” value: 0.144 for the first, 0.185 for the second.

Compared with AGATGGCA, AGCGGTTG is lower in “PBM E-score” value: 0.0923 for the first, -0.028 for the second.

Compared with AGATTGCG, CTGAGACA is higher in “PBM E-score” value: 0.00885 for the first, 0.0347 for the second.

Going from AAAACTTA to GTAGGTAA, the “PBM E-score” value falls from 0.0488 to 0.00715.

First: AGGCTGAA
Second: TCAAATGA
The “PBM E-score” value of the first is higher: -0.0879 for the first, -0.0989 for the second.

First: CTCTCACA
Second: CCCCTGAA
The “PBM E-score” value of the first is lower: 0.124 for the first, 0.356 for the second.

Going from GCCCTGAA to TCCCTGAA, the “PBM E-score” value rises from 0.22 to 0.25.

Compared with TACCTGAA, CACCTGAA is higher in “PBM E-score” value: 0.0117 for the first, 0.0424 for the second.

First: CCCCTGTA
Second: GCCGTCTA
The “PBM E-score” value of the first is higher: 0.144 for the first, -0.0529 for the second.

First: CGGTTTGC
Second: CCTGAAGG
The “PBM E-score” value of the first is lower: -0.0375 for the first, -0.0247 for the second.

First: AGTCAAGG
Second: ATCCGAAT
The “PBM E-score” value of the first is lower: -0.174 for the first, 0.251 for the second.

Going from ATCCGAAC to ATCCGAAG, the “PBM E-score” value falls from 0.0668 to -0.0314.

First: ACAAAACA
Second: CTGGCGCC
The “PBM E-score” value of the first is lower: 0.119 for the first, 0.281 for the second.

Compared with ATGGCGCC, CTGGCGCA is lower in “PBM E-score” value: 0.0356 for the first, -0.117 for the second.

Compared with GCAAAACC, ACAAAAAC is lower in “PBM E-score” value: 0.0964 for the first, 0.0302 for the second.

Going from ACAAAACC to ATTTTGAC, the “PBM E-score” value falls from 0.246 to 0.232.

Compared with ATTTTGAG, AATTTGAC is higher in “PBM E-score” value: 0.0761 for the first, 0.127 for the second.

Going from TGTTTGAA to ACTTCGAC, the “PBM E-score” value falls from -0.00474 to -0.0444.

Going from GTATCATA to CTATCATA, the “PBM E-score” value falls from 0.251 to 0.125.

First: ATATCATA
Second: AGTAGATA
The “PBM E-score” value of the first is lower: 0.174 for the first, 0.249 for the second.

First: AGTATAAT
Second: ACTATATC
The “PBM E-score” value of the first is higher: 0.257 for the first, 0.182 for the second.

Going from AGTATAAC to AGTAGATC, the “PBM E-score” value rises from -0.131 to -0.0113.

Compared with AGTATATC, GCTATATA is lower in “PBM E-score” value: 0.107 for the first, 0.0573 for the second.

Going from AGTATATG to AGTATATA, the “PBM E-score” value rises from 0.129 to 0.327.

First: CGTAGATA
Second: AGTATAAA
The “PBM E-score” value of the first is lower: -0.0208 for the first, 0.194 for the second.

Compared with ACTATATA, GAGGTGCC is lower in “PBM E-score” value: 0.23 for the first, -0.0447 for the second.

Going from CAAAATCG to AGAGGACG, the “PBM E-score” value falls from 0.109 to -0.0944.

Going from ACGGCGCG to CGACACCA, the “PBM E-score” value falls from 0.214 to -0.124.

Compared with GAGACAGA, ACAGCGAT is lower in “PBM E-score” value: 0.14 for the first, -0.201 for the second.

Going from CGGAACAC to AGGAACAC, the “PBM E-score” value falls from 0.264 to 0.131.

Compared with CGGAACCA, CCGAACGC is lower in “PBM E-score” value: 0.294 for the first, 0.0363 for the second.

Going from ACGAACCA to CGGAACCG, the “PBM E-score” value falls from 0.235 to -0.162.

Compared with CCGAACCA, ACGAACGA is higher in “PBM E-score” value: -0.00203 for the first, 0.0396 for the second.

Compared with GGGAACCA, CGGAACAA is higher in “PBM E-score” value: -0.231 for the first, 0.122 for the second.

First: ACGAACGC
Second: ACGAACCC
The “PBM E-score” value of the first is higher: 0.267 for the first, -0.00702 for the second.
